# Assay results: PubChem BioAssay (NCATS)
# Active and inactive are the calls of the source. No rule for the calls is given here.
# Details: Ebola virus entry assay, ratio channel
SMILES,AC50,outcome
C1CCC(C(CC2CCCCN2)C2CCCCC2)CC1 (centres undefined),0.891 µM (active),–
CN(C)CCCOc1nn(Cc2ccccc2)c2ccccc12,3.55 µM (active),–
CCCCCCCCCCOCC(O)CN (centres undefined),1.78 µM (active),–
C[C@H]1O[C@@H](O[C@H]2CC[C@@]3(C)[C@H](CC[C@@H]4[C@@H]3C[C@@H](O)[C@]3(C)[C@@H](C5=CC(=O)OC5)CC[C@]43O)C2)C[C@H](O)[C@@H]1O[C@H]1C[C@H](O)[C@H](O[C@H]2C[C@H](O)[C@H](O[C@@H]3O[C@H](CO)[C@@H](O)[C@H](O)[C@H]3O)[C@@H](C)O2)[C@@H](C)O1,0.891 µM (active),–
CN1CCC(=C2c3ccccc3CC(=O)c3sccc32)CC1,28.2 µM (active),–
CC(=O)NC(Cc1ccccc1)C(=O)O (centres undefined),–,inactive
CCCCC[C@H](O)C=C[C@H]1[C@H](O)CC(=O)[C@H]1CC=CCCCC(=O)O,7.08 µM (active),–
CCOC(=O)Cn1cccc1-c1nc(-c2ccc(OC)cc2)c(-c2ccc(OC)cc2)s1,0.708 µM (active),–
Cc1ccc(N(CC2=NCCN2)c2cccc(O)c2)cc1,31.6 µM (active),–
Nc1c2c(nc3c1CCC3)CCCC2,–,inactive
COc1cccc2c1C(=O)c1c(O)c3c(c(O)c1C2=O)C[C@@](O)(C(C)=O)C[C@@H]3O[C@H]1C[C@H](N)[C@H](O)[C@H](C)O1,5.01 µM (active),–
O=C(O)c1cn(-c2ccc(F)cc2)c2cc(N3CCNCC3)c(F)cc2c1=O,–,inactive
C[C@@H]1CN(CCCn2c3ccccc3c3ccccc32)C[C@H](C)N1,3.16 µM (active),–
OCc1cc(C(O)CNCCCCCCOCCCCc2ccccc2)ccc1O (centres undefined),7.08 µM (active),–
COc1ccc(CCN2CCC(Nc3nc4ccccc4n3Cc3ccc(F)cc3)CC2)cc1,2.82 µM (active),–
NC(=NCCCCCCN=C(N)/N=C(\N)Nc1ccc(Cl)cc1)/N=C(\N)Nc1ccc(Cl)cc1,–,inactive
O=C(c1ccc(F)cc1)C1CCN(CCn2c(=O)[nH]c3ccccc3c2=O)CC1,17.8 µM (active),–
CCN(CC)CCOc1ccc(Cc2ccccc2)cc1,3.55 µM (active),–
CN(C)CC/C=C1\c2ccccc2Sc2ccc(Cl)cc21,3.16 µM (active),–
CCO[C@@H]1O[C@H](C(COCc2ccccc2)OCc2ccccc2)[C@H](OCc2ccccc2)[C@H]1O (some centres undefined),15.8 µM (active),–

SMILES,AC50,outcome
CN(C)C(=S)SC(=S)N(C)C,5.01 µM (active),–
CN1CCN(C2Cc3ccccc3Sc3ccc(Cl)cc32)CC1 (centres undefined),5.01 µM (active),–
CC(=O)c1ccc2c(c1)N(CCCN(C)C)c1ccccc1S2,12.6 µM (active),–
CCN1C(=O)c2ccccc2C1Nc1ccc(OCCN2CCCCC2)cc1 (centres undefined),15.8 µM (active),–
O=C(CCCN1CCN(c2ccc(F)cc2)CC1)NC1c2ccccc2CSc2ccccc21 (centres undefined),7.08 µM (active),–
CCN(CC)CCOc1ccc(C(O)(Cc2ccc(Cl)cc2)c2ccc(C)cc2)cc1 (centres undefined),1.78 µM (active),–
OCCN1CCN(CCCN2c3ccccc3C=Cc3ccccc32)CC1,14.1 µM (active),–
CC1=C(C(=O)OC(C)C)C(c2cccc([N+](=O)[O-])c2)C(C(=O)OC2CN(C(c3ccccc3)c3ccccc3)C2)=C(N)N1 (centres undefined),28.2 µM (active),–
O=C(NC1CCN(CCc2c[nH]c3ccccc23)CC1)c1ccccc1,35.5 µM (active),–
O=C(CCCN1CC=C(n2c(=O)[nH]c3ccccc32)CC1)c1ccc(F)cc1,17.8 µM (active),–
CC(CC1c2ccccc2CCc2ccccc21)CN(C)C (centres undefined),3.98 µM (active),–
CCCC(=O)O[C@]1(C(=O)CC)CC[C@H]2[C@@H]3CCC4=CC(=O)CC[C@]4(C)[C@H]3[C@@H](O)C[C@@]21C,–,inactive
CCCCCCCCCCCCCCCC[N+](C)(C)Cc1ccccc1,22.4 µM (active),–
O=C1OC2(c3ccccc31)c1cc(I)c(O)c(I)c1Oc1c2cc(I)c(O)c1I,–,inactive
CN1C[C@H](C(=O)N[C@]2(C)O[C@@]3(O)[C@@H]4CCCN4C(=O)[C@H](Cc4ccccc4)N3C2=O)C[C@@H]2c3cccc4[nH]cc(c34)C[C@H]21,17.8 µM (active),–
CCN(CC)CCOc1ccccc1C(=O)CCc1ccccc1,14.1 µM (active),–
CCC(CN)=C(c1ccccc1)c1ccccc1,17.8 µM (active),–
CN(C)CCOC(c1ccccc1)c1ccc(Br)cc1 (centres undefined),11.2 µM (active),–
COc1cccc(N(C)C(=S)Oc2ccc3c(c2)CCCC3)n1,28.2 µM (active),–
